An excerpt weighted towards active compounds, which were near 19% of everything screened.
ELG1 repair inh: qHTS screen for small molecules that inhibit ELG1-dependent DNA repair in human embryonic kidney (HEK293T) cells expressing luciferase-tagged ELG1; HEK293T ELG1-luciferase reporter, luminescence, 16 h; DNA damage induced by 5-fluorouridine; Potency, µM (titrated, usually from 46.1 µM), actives largely listed as inhibitors; hit rate 2.3% among 330,000; further: nearly all actives have a fitted effect of over 55% in size
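Cells (2,000 per well) received 5-fluorouridine plus test compound or DMSO and were incubated 16 hr at 37 °C, 5% CO2. Luciferase activity was read by luminescence 30 min after ONE-Glo addition; signal suppression marked inhibition of damage-induced ELG1 function.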
DT40 TDP1 no CPT: qHTS for Inhibitors of human tyrosyl-DNA phosphodiesterase 1 (TDP1): qHTS in cells in absence of CPT | DT40 Tdp1-/- hTDP1 cells, no CPT, ATP luminescence, 48 h | Potency, µM (highest dose often 46.2 µM), usual class: inhibitors | hit rate 15% among 420,000; further: nearly all actives have a fitted effect of over 55% in size
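Camptothecin absent (DMSO only). Human TDP1-complemented DT40 knockout cells, 400 cells/well, 37 °C for minimum 48 hr; ATP measured via CellTiter-Glo, 30 min dark incubation, luminescence.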
Giardia kill: Small Molecules that selectively kill Giardia lamblia: qHTS | Giardia lamblia trophozoite viability | hit rate 0.15% among 340,000 | activity change, % at 7.66 µM, hits read low; in the data active means activity change below about -80%; inconclusive means between about -30% and that limit;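 further: parasites exposed to compound for two days anaerobically before the ATP read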
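ATP-content bioluminescence gauges trophozoite survival. Cells (100/well) receive compound and incubate anaerobically for 48 hrs at 37 deg C; detection reagent follows for 15-30 min at room temperature.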
TDP1 block: qHTS Assay for Inhibitors of Tyrosyl-DNA Phosphodiesterase (TDP1); Tyrosyl-DNA phosphodiesterase 1 (Homo sapiens), Q9NUW8; recombinant TDP1, AlphaScreen DNA substrate cleavage; Potency, µM (titrated, usually from 130 µM), most hits filed as inhibitors; hit rate 0.28% among 350,000; AID 485290, 2010; further: nearly all actives have a fitted effect of over 40% in size
Target sequence (Q9NUW8 whole entry, looked up): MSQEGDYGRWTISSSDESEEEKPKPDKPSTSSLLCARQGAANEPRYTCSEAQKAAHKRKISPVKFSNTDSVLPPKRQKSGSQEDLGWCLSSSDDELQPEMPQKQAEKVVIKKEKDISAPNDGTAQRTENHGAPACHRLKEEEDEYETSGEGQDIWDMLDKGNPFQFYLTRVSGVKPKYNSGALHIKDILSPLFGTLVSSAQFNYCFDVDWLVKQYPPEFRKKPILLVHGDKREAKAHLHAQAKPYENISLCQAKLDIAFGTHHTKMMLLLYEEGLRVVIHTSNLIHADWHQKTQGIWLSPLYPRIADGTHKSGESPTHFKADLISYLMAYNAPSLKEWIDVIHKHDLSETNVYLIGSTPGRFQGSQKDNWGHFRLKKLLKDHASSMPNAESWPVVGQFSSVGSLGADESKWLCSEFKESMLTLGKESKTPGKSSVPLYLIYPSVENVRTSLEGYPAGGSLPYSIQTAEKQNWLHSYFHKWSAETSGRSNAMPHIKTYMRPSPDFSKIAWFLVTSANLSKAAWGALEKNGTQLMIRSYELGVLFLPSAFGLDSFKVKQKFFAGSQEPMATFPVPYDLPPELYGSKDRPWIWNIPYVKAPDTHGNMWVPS
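Recombinant human Tdp1 (E. coli-expressed, 1 nM final) preincubated with compounds 15 min at room temperature, then 5'-biotin/3'-phosphotyrosine-FITC DNA substrate (15 nM final) added for 5 min. AlphaScreen beads (10 ug/ml final) added 10 min; cleavage lowers signal.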
IL1B secr inh: qHTS for Inhibitors of Inflammasome Signaling: IL-1-beta AlphaLISA Primary Screen; THP-1 LPS/ATP IL-1B secretion, AlphaLISA, 16 h; hits give low values; hit rate 4.7% among 360,000; AID 743279, 2014; activity change, % at 57.5 µM; in the data active means activity change below about -50%; inconclusive means mostly about -30% to -49%
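Secreted IL-1B measured by AlphaLISA bead assay after 16 h compound exposure of THP-1 cells; compounds (final up to 57.5 uM) added 1 h before LPS (250 ng/mL) and ATP (1.25 mM) stimulation; lower signal means less secretion.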
DT40 TDP1 CPT: qHTS for Inhibitors of human tyrosyl-DNA phosphodiesterase 1 (TDP1): qHTS in cells in presence of CPT. Potency, µM (top dose mostly 46.2 µM), hits mostly inhibitors. hit rate 12% among 420,000. chicken DT40 Tdp1-/-;hTDP1 cells + 20 nM CPT, ATP luminescence, 48 h. AID 686979, 2013; further: nearly all actives have a fitted effect of over 55% in size
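Cell growth measured by CellTiter-Glo luminescence after a minimum 48 h, 37 C compound exposure with 20 nM CPT in Tdp1-knockout DT40 cells stably expressing hTDP1, seeded 400/well; qHTS titration format.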
Each line names hits and unclear results; the compound was inactive in the other large screens. Unless noted, the call rests on the fitted dose curve; in most records, active means well fitted curve in the direction sought with a large enough effect; inconclusive means small, poorly fitted or top-dose-only effect, or another doubt; inactive means no such curve, though single readings can be large; an effect the other way counts as inactive or inconclusive.

Cc1cc(C(=O)Nc2ccccc2-c2nc(CNC(=O)c3sc(C)nc3C)c(C)o2)c(C)o1	none (no result: ELG1 repair inh, Giardia kill, TDP1 block, IL1B secr inh)
O=C(CNC(=O)c1ccccc1)N[C@H](C(=O)Nc1cc(C(F)(F)F)ccc1Cl)c1ccccc1	none (no result: ELG1 repair inh, DT40 TDP1 no CPT, Giardia kill, IL1B secr inh, DT40 TDP1 CPT)
CC(=O)NC(c1cc(Cl)c2cccnc2c1O)C1CC1 (configuration not stated)	ELG1 repair inh inconclusive (no result: DT40 TDP1 no CPT, IL1B secr inh, DT40 TDP1 CPT)
Cn1c(=O)c2c(-c3ccccc3)n(N3CCOCC3)cc2n(C)c1=O	DT40 TDP1 no CPT inconclusive, DT40 TDP1 CPT inconclusive
Cc1ccc(Cl)c(Cn2cnc3c(cnn3C(C)(C)C)c2=O)c1F	none (no result: DT40 TDP1 no CPT, IL1B secr inh, DT40 TDP1 CPT)
COc1ccccc1NC(=O)CCCCCN1C(=O)c2cccc([N+](=O)[O-])c2C1=O	DT40 TDP1 no CPT inconclusive (no result: TDP1 block)
OC[C@@H]1CN(Cc2ccc(Cl)cc2)C[C@H](n2cnc3c(NC4CCCC4)ncnc32)O1	DT40 TDP1 no CPT inconclusive, DT40 TDP1 CPT 20.6µM (no result: ELG1 repair inh, Giardia kill, TDP1 block)
CCn1c(SCc2nc3sc(C(=O)O)c(C)c3c(=O)[nH]2)nc2ccccc21	TDP1 block 8.9µM
COc1ccc(N2CCN(C(=O)CNC(=O)c3nn(-c4ccc(OC)cc4)c(=O)c4ccccc34)CC2)cc1	DT40 TDP1 no CPT 18µM, IL1B secr inh inconclusive, DT40 TDP1 CPT inconclusive
Cc1ccc(/C=C/c2onc(C)c2S(=O)(=O)N2CCC(C(=O)N3CCN(c4cccc(C)c4)C(C)C3)CC2)cc1 (configuration not stated)	DT40 TDP1 no CPT 11.6µM, DT40 TDP1 CPT 20.6µM (no result: ELG1 repair inh, Giardia kill, IL1B secr inh)
Nc1ccccc1Nc1nc2ccccc2[nH]1	DT40 TDP1 no CPT 26µM, DT40 TDP1 CPT inconclusive (no result: TDP1 block)
Cc1cc(C)nc(Nc2n[nH]c(COc3cccc4ccccc34)n2)n1	DT40 TDP1 no CPT 3.3µM, DT40 TDP1 CPT 2.9µM
CC(C)C(=O)NCC(c1ccc2c(c1)OCO2)N1CCN(c2ccccc2)CC1 (configuration not stated)	none (no result: ELG1 repair inh, Giardia kill, IL1B secr inh)
CCCCN1C(=S)NC[C@@H]1c1ccccc1	none
CN1CCc2cc(O)c(O)cc2C1Cc1ccc(O)c(O)c1 (configuration not stated)	none (no result: ELG1 repair inh, DT40 TDP1 no CPT, Giardia kill, IL1B secr inh, DT40 TDP1 CPT)
COc1ccc(NC(=O)CSc2nc3sc(C)cc3c(=O)n2C)c(OC)c1	ELG1 repair inh inconclusive, DT40 TDP1 no CPT 18µM, DT40 TDP1 CPT inconclusive (no result: TDP1 block)
O=C(CCC(=O)N1CCOc2ccc(Cl)cc21)NCCCN1CCN(Cc2ccccc2)CC1	DT40 TDP1 CPT inconclusive (no result: TDP1 block)
CCOC(=O)c1c(-c2cccs2)csc1NC(=O)CN(CC)CC	DT40 TDP1 no CPT inconclusive, DT40 TDP1 CPT inconclusive
Cc1ccc(NC(=O)Nc2ccccc2F)cc1S(=O)(=O)N1CCOCC1	ELG1 repair inh 21µM, DT40 TDP1 no CPT inconclusive, DT40 TDP1 CPT inconclusive
CCC(=NNC(=O)c1ccc2c(c1)nc(C)n2CC)c1cc(F)ccc1O	ELG1 repair inh inconclusive, DT40 TDP1 no CPT 11.6µM, DT40 TDP1 CPT 13µM
CCCCCn1ccc(=O)c2c(C(F)(F)F)nccc21	ELG1 repair inh 5.8µM, DT40 TDP1 no CPT 18.4µM, DT40 TDP1 CPT 13µM
COc1ccc(OC)c(NC(=S)NCCSc2ccc(C)cc2)c1	DT40 TDP1 no CPT 16µM, DT40 TDP1 CPT inconclusive
CCn1c(C)nc2cc(C(=O)N/N=C/c3ccc(O)c(O)c3O)ccc21	ELG1 repair inh inconclusive, DT40 TDP1 no CPT inconclusive, DT40 TDP1 CPT 25.9µM
CCOC(=O)c1cc2c(=O)n3ccccc3nc2n(CC(C)C)c1=NC(=O)COc1ccc(Cl)cc1	DT40 TDP1 no CPT inconclusive, DT40 TDP1 CPT inconclusive (no result: ELG1 repair inh, Giardia kill, IL1B secr inh)
Cc1cccc(C2=N[C@@H](Cc3ccccc3)CO2)c1	none (no result: ELG1 repair inh, DT40 TDP1 no CPT, Giardia kill, IL1B secr inh, DT40 TDP1 CPT)
O=C(CCCn1c(=S)[nH]c2cc3c(cc2c1=O)OCO3)N1CCN(c2ccc(Cl)cc2)CC1	ELG1 repair inh 23µM, DT40 TDP1 no CPT 18µM, DT40 TDP1 CPT inconclusive
